Pf Dd2 inh = qHTS Primary assay for Inhibitors of Plasmodium falciparum Dd2 growth in vitro. Potency, µM (titrated, usually from 28.9 µM), for inactives: at the top dose activity, negative = inhibition, usual class: inhibitors. AID 1347417, 2020. P. falciparum Dd2 growth, SYBR Green, 72 h. actives 4.3% (n = 120,000); active means well fitted inhibition curve with a large enough effect;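 further: plate controls were DMSO vehicle for no effect and reference drug for full effect; nearly all actives have a fitted effect of over 65% in size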
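Readout: SYBR Green fluorescence, 485 nm excitation, 535 nm emission, after ~16 h lysis at 37C. Before that, Dd2-infected red cells (2.5% hematocrit) grew 72 h with compound, 29 uM top final concentration.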
* marks the source's active call; other numbers are inactive results; i = inactive; ! = not confirmed by another sample; [ ] = dose if it differs, or a comment. This excerpt belongs to a sample that is enriched for hits. Potency means the concentration at half of the fitted maximal effect.

SMILES	Pf Dd2 inh
C=Cc1ccc(Cn2c(=O)n(CC3CCC(C(=O)NC(C)C)CC3)c(=O)c3sccc32)cc1 (stereo not drawn)	11µM*
COc1ccc2[nH]c3c(c2c1)CCN(C)C31CCN(C(=O)c2ccnn2C)CC1	-8%
CC(C)c1ccc(CN2CCc3ncc(C(=O)Nc4ccccc4)n3CC2)cc1	13µM*
Cc1nn(-c2ccccc2)c(Oc2ccccc2F)c1CCC(=O)NCC1CC1	i
COc1cc(C)ccc1S(=O)(=O)NCC1CNCCOC1 (stereo not drawn)	-2%
CCCNC(=O)NC[C@@H]1C=C(C)[C@H](Cc2nc3ccc(OC)cc3[nH]2)C[C@H]1C(C)C	10µM*
O=C(c1ccc2c(c1)OCCN(c1cccc(OC(F)(F)F)c1)C2)N1CCOCC1	i
CCc1cnc(N2CCC(COc3ccc4c(cnn4CCC(=O)O)c3)CC2)nc1	i
N[C@@H]1CC[C@@H]1NC(=O)c1ccccc1-c1nc(-c2ccccc2)no1	-18%
CC(C)CS(=O)(=O)Nc1ccc([C@H]2OCC(=O)N[C@@H]2CO)cc1	6%[44.1 µM]
Cc1ccc(OCC(=O)c2ccc3c(c2)N(CCCC(=O)NCC2CC2)C(=O)CO3)cc1C	-14%
COc1cccc(C(=O)NCC2CCCN(Cc3ccccn3)C2)c1OC (stereo not drawn)	-21%
CC(C)c1nnc(C2CN(C(=O)Cc3ccccc3)CC23CCOCC3)o1 (stereo not drawn)	23%
Clc1ccc(-c2noc3ncnc(NC4CCCCC4)c23)cc1	-19%
Cc1ccc(-c2cc3c(=O)n(CCNC(=O)c4ccc(F)c(F)c4)ccn3n2)c(C)c1	i
Cc1cccc(C(=O)N2CCCC(n3cc(-c4nc(C(C)C)no4)nn3)C2)c1 (stereo not drawn)	-4%
CCc1ccccc1NC(=O)COc1ccc(NC(=O)C2CC2)cn1	-2%
O=C(Cc1ccccc1)NCC1CN(C(=O)Cc2cccc(Oc3ccccc3)c2)CC12CN(c1ccccc1)C2 (stereo not drawn)	-14%
Cc1ncc(CO)c2c1Oc1nc(-c3ccccc3)nc(SCC(=O)Nc3cccc(C(F)(F)F)c3)c1C2	i
CCn1nccc1C(=O)N1CCCCCCNC(=O)[C@@H]2C[C@@H](c3nc(Cc4ccccc4)no3)C[C@@H]21	-20%
O=C(Cn1c(=O)oc2ccccc21)N1CCC(N2CC3CC(C2)[C@H]2CCCC(=O)N2C3)CC1 (stereo partly drawn)	-14%
Nc1nc(C2CC(NC(=O)Cc3ccc4c(c3)OCO4)C2)cc(=O)[nH]1 (stereo not drawn)	-9%
N#Cc1cccc(CN2CCCCCNC(=O)[C@@H]3CCC[C@@H]32)c1	-9%
CC(=O)Nc1ccc(NC(=O)CN2C(=O)NC3(CCC(C(C)(C)C)CC3)C2=O)cc1 (stereo not drawn)	i
Cc1c(C(=O)Nc2ccccc2Cl)oc2ccc(S(=O)(=O)N3CCCCC3)cc12	i
SMILES	Pf Dd2 inh
O=C(NCCCn1ccnc1)c1cnc2c(c1)N(C(=O)CCc1ccccc1)CCC2	-22%[44.1 µM]
Cn1ncc(N2CCCC(CC(=O)Nc3ccccc3F)C2)cc1=O (stereo not drawn)	-21%
Cc1nc2cccnc2n1CC1CCCN(S(=O)(=O)Cc2ccccc2)C1 (stereo not drawn)	-20%
COC(=O)C1=CN(CC(=O)Nc2c(C)cccc2C)S(=O)(=O)N=C1C	37%
N#Cc1cccc(C(=O)N2CCCN(S(=O)(=O)c3ccccc3)CCC(=O)NCC2)c1	9%
COC[C@H]1CCCN1Cc1nc(C2(O)CCN(C(=O)Nc3ccc(F)cc3)CC2)cs1	-21%
COc1ncccc1CNC[C@H]1O[C@@H]2C[C@@H](CC(=O)NCc3nccn3C)O[C@@H]2[C@@H]1O	-5%[44.1 µM]
CCC1=Nc2cc(C(=O)NC3CCCC3)ccc2Sc2ccc(Cl)cc21	4.5µM*
COC(=O)c1ccc2nc(CO[C@H]3CN(Cc4cccc(C#N)c4)C[C@H]3F)[nH]c2c1	-2%[44.1 µM]
COc1ccc(CN2CC3(C2)C(=O)N(Cc2ccc(C)o2)C(=O)[C@@H]2C[C@@H](O)CN23)c2ccccc12	10µM*
CCC1=Nc2cc(C(=O)NCCCOC)ccc2Sc2ccc(Br)cc21	-28%
CC(C)c1noc(C2CCCN(Cc3cccnc3)CCC(=O)NCC2)n1 (stereo not drawn)	0%
O=C1NC2(CCN(C(=O)c3cccnc3)C2)N=C1c1cccnc1 (stereo not drawn)	8%[44.1 µM]
CC(C)c1noc(-c2cn(C3CCN(C(=O)c4ccc(F)c(F)c4)CC3)nn2)n1	i
CN(Cc1cc(C2CC2)n[nH]1)c1nccc(-c2cccnc2)n1	-25%
COc1ccc(-c2c3c(=O)n(C)c(=O)n(C)c3c3c(-c4cccc(C)c4)nc4ccccc4n23)cc1	40%
Cc1noc([C@H]2CCN(C(=O)Nc3ccc4c(c3)OCCO4)C[C@H]2NC(=O)C2CC2)n1	2%
COCC(=O)N[C@H]1CC[C@]2(C)CC[C@@H]3[C@H](OC(=O)[C@H]3C)[C@H]2[C@@H]1C	-7%[44.1 µM]
COc1ccc(-c2noc(-c3cccn3CC(=O)Nc3ccc(N(C)C)cc3)n2)cc1F	0%
CCc1ccc(CNC(=O)c2ccc(CSc3nc4ccncc4n3Cc3ccc(OC)cc3)cc2)cc1	13µM*
Cn1c(CN2CCN3C(=O)NC[C@H]3C2)nc2ccccc21	-18%[44.1 µM]
O=C(Cn1ccn2nc(-c3ccc(F)cc3)c(CO)c2c1=O)NCCc1ccccc1	1%
CCc1ccc(-n2c(=O)c3c4c(sc3n(Cc3ccc(F)cc3)c2=O)CCCC4)cc1	-13%
Cc1ccn2c(Nc3ccc(C(C)C)cc3)c(-c3cccnc3)nc2c1	11µM*
COc1ccccc1CC(=O)N1CCCN(CCc2ccccc2)c2ccccc21	7.9µM*
SMILES	Pf Dd2 inh
CCOC(=O)C1CCCCN1C(=O)c1c(C)oc2c1CN(Cc1cccc(F)c1)CC2 (stereo not drawn)	6.3µM*
O=C(CCC(=O)N1CC2CCCN2c2ccccc21)NCc1cccc(Cl)c1 (stereo not drawn)	11%
CC(C)NC(=O)N1CCN(C(=O)c2cccs2)[C@H](C(=O)N[C@@H](Cc2cccnc2)C(N)=O)C1	3%
Cc1ccc(-n2nc3c(N4CCC(C(=O)NCCc5ccccc5)CC4)nnc(C)c3c2C)cc1	6.3µM*
O=C1NC[C@@H](CCC(=O)N2CCCCC2)N2C[C@@H](NC(=S)Nc3ccc(Cl)cc3)C[C@@H]12	6.3µM*
O=C(CCc1ccccc1)N1CCC(c2nc(C3CCOCC3)no2)C1 (stereo not drawn)	6%
COc1ccc(-c2onc(C)c2C)cc1S(=O)(=O)N1CCC(C)CC1	15%
CC1=C[C@@H](CN2CCN(C)CC2)[C@H](C(C)C)C[C@H]1Cc1nnc(-c2ccc(N(C)C)cc2)o1	4µM*
CN(C)C[C@@H]1CN(C2CCOCC2)C[C@H]1NC(=O)c1cn(C)cn1	42%
CC(=O)N1Cc2ccccc2CC2(CCN(Cc3cccnc3)C2)C1 (stereo not drawn)	-12%
CCNC(=O)c1ccc(OC2CCN(C(=O)c3ccnn3C)C2)nc1 (stereo not drawn)	13%
CCOC(=O)CNC(c1ccccc1)c1cc(Br)ccc1NC(=O)c1ccc(Cl)cc1 (stereo not drawn)	4µM*
CCCNC(=O)c1nnn2cc(C)[nH]c(=O)c12	61%
COc1ccc(C2(C(=O)N3CCCC(CN4CCCC4)CC3)CC2)cc1 (stereo not drawn)	3.2µM*
Cc1cccc(C(=O)N2CCC(n3cc(-c4nc(C)no4)nn3)CC2)c1	-6%
COc1ccc(OC)c([C@@H]2Nc3ccc(C(=O)O)cc3[C@@H]3C=CC[C@@H]32)c1	12%
Cc1noc(C)c1CCC(=O)N1CCC(C2CCN(S(C)(=O)=O)CC2)C1 (stereo not drawn)	23%
CCC(=O)N1CCCC(Cc2nncn2-c2ccccc2)C1 (stereo not drawn)	0%
CC(C)Oc1ccc(CNC(=O)C2Cn3cccc3C(=O)N2C)cc1 (stereo not drawn)	24%

Screening results as filed in PubChem BioAssay.
